For eight molecules, outcome and AC50 results are on record in PubChem BioAssay (EPA / NIEHS).

The structures appear in SMILES notation. Active and inactive are the calls of the source. Rule for the calls: active = hit-call score of the fitted dose curve at least 0.9, where 1 is the maximum; inactive = score below 0.9.

Read-out in assay [1]: Human Leukocyte Antigen - DR isotype (HLADR), HLA-DRA (gene 3122)
The experiment in a line: BSK_CASM3C_HLADR: BioMAP Diversity Plus: CASM3C Assay for Human Leukocyte Antigen - DR isotype (HLADR) Biomarker Activity (AID 2283043).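 Note: cell-surface HLA-DR protein level quantified by ELISA.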 Conditions: primary human coronary artery smooth muscle cells; actives raise or lower the signal.

Read-out in assay [2]: Macrophage colony-stimulating factor (MCSF), CSF1 (gene 1435)
The experiment in a line: BSK_CASM3C_MCSF: BioMAP Diversity Plus: CASM3C Assay for Macrophage colony-stimulating factor (MCSF) Biomarker Activity (AID 2283044).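 Note: M-CSF protein amount quantified by ELISA after 24 h exposure.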 To be noted: primary human coronary artery smooth muscle cells; actives raise or lower the signal.

Read-out in assay [3]: Low-density lipoprotein receptor (LDLR), LDLR (gene 3949)
The experiment in a line: BSK_CASM3C_LDLR: BioMAP Diversity Plus: CASM3C Assay for Low-density lipoprotein receptor (LDLR) Biomarker Activity (AID 2283045).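 Note: LDLR protein level on the cell surface quantified by ELISA.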 Conditions: primary human coronary artery smooth muscle cells; actives raise or lower the signal.

Read-out in assay [4]: Monocyte Chemoattractant Protein-1 (MCP1), CCL2 (gene 6347)
Nature of the assay: BSK_CASM3C_MCP1: BioMAP Diversity Plus: CASM3C Assay for Monocyte Chemoattractant Protein-1 (MCP1) Biomarker Activity (AID 2283046).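 Note: MCP-1 level quantified by ELISA 24 h after dosing.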 Conditions: primary human coronary artery smooth muscle cells; actives raise or lower the signal.

The nature of assay [5]: BSK_CASM3C_Proliferation: Cell Proliferation Assessment in the BioMAP Diversity Plus: CASM3C Assay (AID 2283047).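 Note: sulforhodamine B total protein stain as relative cell number at 560 nm; sub-confluent cells exposed 48 h before staining; fitted both ways against DMSO so gain or loss of cell number.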 Conditions: primary human coronary artery smooth muscle cells.
Read-out in assay [6]: Monokine induced gamma interferon (MIG), CXCL9 (gene 4283)
The experiment in a line: BSK_CASM3C_MIG: BioMAP Diversity Plus: CASM3C Assay for Monokine induced gamma interferon (MIG) Biomarker Activity (AID 2283048).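 Note: MIG protein level measured by ELISA.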 To be noted: primary human coronary artery smooth muscle cells; actives raise or lower the signal.

Read-out in assay [7]: serum amyloid A (SAA), SAA1 (gene 6288)
Nature of the assay: BSK_CASM3C_SAA: BioMAP Diversity Plus: CASM3C Assay for serum amyloid A (SAA) Biomarker Activity (AID 2283049).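 Note: SAA protein level quantified by ELISA.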 Conditions: primary human coronary artery smooth muscle cells; actives raise or lower the signal.

Assay [8] can be described thus: BSK_CASM3C_SRB: Viability Assessment in the BioMAP Diversity Plus: CASM3C Assay (AID 2283050).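 Note: cells exposed to compound for 24 h.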 Conditions: primary human coronary artery smooth muscle cells.
Read-out in assay [9]: Thrombomodulin, THBD (gene 7056)
Nature of the assay: BSK_CASM3C_Thrombomodulin: BioMAP Diversity Plus: CASM3C Assay for Thrombomodulin Biomarker Activity (AID 2283051).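 Note: thrombomodulin protein level measured by ELISA 24 h after dosing.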 To be noted: primary human coronary artery smooth muscle cells; actives raise or lower the signal.

Read-out in assay [10]: Tissue Factor, F3 (gene 2152)
The experiment in a line: BSK_CASM3C_TissueFactor: BioMAP Diversity Plus: CASM3C Assay for Tissue Factor Biomarker Activity (AID 2283052).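 Note: cell surface tissue factor protein level read by ELISA.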 Conditions: primary human coronary artery smooth muscle cells; actives raise or lower the signal.

Read-out in assay [11]: Urokinase-type plasminogen activator receptor (uPAR), PLAUR (gene 5329)
Nature of the assay: BSK_CASM3C_uPAR: BioMAP Diversity Plus: CASM3C Assay for Urokinase-type plasminogen activator receptor (uPAR) Biomarker Activity (AID 2283054).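 Note: cell-surface uPAR protein level quantified by ELISA.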 To be noted: primary human coronary artery smooth muscle cells; actives raise or lower the signal.

Read-out in assay [12]: Vascular cell adhesion molecule 1 (VCAM1), VCAM1 (gene 7412)
The experiment in a line: BSK_CASM3C_VCAM1: BioMAP Diversity Plus: CASM3C Assay for Vascular cell adhesion molecule 1 (VCAM1) Biomarker Activity (AID 2283055).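 Note: VCAM-1 protein level quantified by ELISA on the cells.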 Conditions: primary human coronary artery smooth muscle cells; actives raise or lower the signal.

Read-out in assay [13]: Collagen III, COL3A1 (gene 1281)
Nature of the assay: BSK_hDFCGF_CollagenIII: BioMAP Diversity Plus: hDFCGF Assay for Collagen III Biomarker Activity (AID 2283056). To be noted: primary human foreskin fibroblasts; actives raise or lower the signal. Summed up: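 Human foreskin fibroblast primary cultures sampled 24 h after dosing; Collagen III quantified by ELISA. Signal fitted bidirectionally against DMSO baseline.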

Read-out in assay [14]: Interleukin-8 (IL8), CXCL8 (gene 3576)
The experiment in a line: BSK_hDFCGF_IL8: BioMAP Diversity Plus: hDFCGF Assay for Interleukin-8 (IL8) Biomarker Activity (AID 2283058). To be noted: primary human foreskin fibroblasts; actives raise or lower the signal. Summed up: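 Primary human foreskin fibroblasts (hDFCGF system) dosed with chemical; IL-8 measured by ELISA 24 hours later. Bidirectional curve fitting relative to DMSO baseline; cytotoxicity tracked in parallel cultures by SRB total protein staining.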

Assay [15] is described as follows: BSK_hDFCGF_Proliferation: Cell Proliferation Assessment in the BioMAP Diversity Plus: hDFCGF Assay (AID 2283059).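 Note: curves fitted for both rise and fall of signal versus DMSO baseline.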 Conditions: primary human foreskin fibroblasts. Summed up: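 Primary human foreskin fibroblasts, sub-confluent; […]; 10% TCA fix, 0.1% SRB stain, A560 total protein. Gain/loss fitted bidirectionally vs DMSO control.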
Read-out in assay [16]: Macrophage colony-stimulating factor (MCSF), CSF1 (gene 1435)
Nature of the assay: BSK_hDFCGF_MCSF: BioMAP Diversity Plus: hDFCGF Assay for Macrophage colony-stimulating factor (MCSF) Biomarker Activity (AID 2283060). To be noted: primary human foreskin fibroblasts; actives raise or lower the signal. In a few lines: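 Human foreskin fibroblast primary cultures; M-CSF measured by ELISA 24 hours after chemical dosing. Bidirectional fitting relative to DMSO, with overt cytotoxicity tracked by parallel SRB total-protein staining (0.1% SRB, 10% TCA fixation, 560 nm).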

Assay [17] is described as follows: BSK_hDFCGF_SRB: Viability Assessment in the BioMAP Diversity Plus: hDFCGF Assay (AID 2283061).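 Note: cells exposed to compound for 24 h before the read.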 To be noted: primary human foreskin fibroblasts. Summed up: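 Human foreskin fibroblasts in 96-well plates were treated 24 h. Total protein was measured by 0.1% SRB staining after 10% TCA fixation, read at 560 nm. Data were fitted bidirectionally against DMSO.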
Read-out in assay [18]: Interferon-gamma inducible Protein 10 (IP10), CXCL10 (gene 3627)
Nature of the assay: BSK_hDFCGF_IP10: BioMAP Diversity Plus: hDFCGF Assay for Interferon-gamma inducible Protein 10 (IP10) Biomarker Activity (AID 2283053). To be noted: primary human foreskin fibroblasts; actives raise or lower the signal. In a few lines:
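IP-10 levels, quantified by ELISA, are taken from human foreskin fibroblast cultures 24 h after chemical treatment, with DMSO serving as negative control and baseline for bidirectional analysis.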

Read-out in assay [19]: Epidermal growth factor receptor (EGFR), EGFR (gene 1956)
The experiment in a line: BSK_hDFCGF_EGFR: BioMAP Diversity Plus: hDFCGF Assay for Epidermal growth factor receptor (EGFR) Biomarker Activity (AID 2283057). To be noted: primary human foreskin fibroblasts; actives raise or lower the signal. Summed up:
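Measured by ELISA: EGFR levels on primary human foreskin fibroblasts 24 h after chemical treatment, analysed relative to DMSO with bidirectional fitting.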

Read-out in assay [20]: TIMP metallopeptidase inhibitor 1 (TIMP1), TIMP1 (gene 7076)
Nature of the assay: BSK_hDFCGF_TIMP1: BioMAP Diversity Plus: hDFCGF Assay for TIMP metallopeptidase inhibitor 1 (TIMP1) Biomarker Activity (AID 2283062). Conditions: primary human foreskin fibroblasts; actives raise or lower the signal. Summed up:
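Human foreskin fibroblast primary cultures dosed for 24 h; secreted/surface TIMP-1 quantified by ELISA. Bidirectional curve fitting against DMSO baseline; cytotoxicity tracked in parallel cultures by SRB total-protein staining.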

With `OCc1ccccc1`, the result in [1], in assay [2], in assay [3], in assay [4], in [5] and in assay [6] was inactive. The outcome in assay [7], in [8], in assay [9], in assay [10], in [11] and in assay [12] was inactive. The result in assay [13], in assay [14], in assay [15], in assay [16] and in assay [17] was inactive.

As a reminder, the AC50 is the midpoint of the concentration-response curve, whichever way the signal moves. As to `Cc1nccn1-c1ccc(Sc2cccc(C3(C(N)=O)CCOCC3)c2)cc1`, the AC50 is 15.7 µM (active) in [1]; 20 µM (active) in assay [5]; 16.4 µM (active) in [6]; 10.2 µM (active) in assay [18]; 14.9 µM (active) in assay [12]; 4.15 µM (active) in [15]. In assay [20], the AC50 is 2.1 µM (active). Further, the result in [2], in assay [3], in assay [4], in [7], in assay [8] and in assay [9] was inactive. The result in assay [10], in [11], in assay [19], in assay [14] and in assay [17] was inactive.

For the molecule `OCc1c[nH]c2ccccc12`, the result in assay [1], in [2], in assay [3], in [4], in assay [5] and in [6] was inactive. Further, the outcome in assay [7], in assay [8], in assay [10], in [18], in [11] and in assay [12] was inactive. For the same molecule, the outcome in assay [14], in assay [16], in [17] and in assay [20] was inactive. Moreover, the AC50 is 0.184 µM (active) in [9] and 23.8 µM (active) in [15].

With `CCc1cccc(CC)c1N`, the outcome in [1], in [2], in [3], in assay [4], in assay [5] and in assay [6] was inactive. In addition, the result in assay [7], in [8], in assay [9], in assay [10], in [18] and in [11] was inactive. The result in [12], in assay [14], in [15], in assay [16], in assay [17] and in assay [20] was inactive.

For `CCCc1ccccc1`, the result in assay [1], in assay [2], in [3], in assay [4], in assay [5] and in [6] was inactive. For the same molecule, the outcome in assay [7], in assay [8], in assay [9], in assay [10], in assay [11] and in assay [12] was inactive. The outcome in [13], in [19], in [14], in [15], in assay [17] and in assay [20] was inactive.

In the case of `c1ccc2cc3ccccc3cc2c1`, the result in assay [1], in assay [2], in assay [3], in assay [4], in [5] and in [6] was inactive. Moreover, the outcome in assay [7], in [8], in assay [9], in [10], in assay [18] and in [11] was inactive. For the same molecule, the result in assay [12], in assay [14], in assay [15], in [17] and in assay [20] was inactive.

Consider `Cn1c(=O)c2[nH]cnc2n(C)c1=O`, for which the outcome in assay [1], in assay [2], in [3], in assay [4], in [5] and in assay [6] was inactive. Besides, the result in assay [7], in [8], in [9], in assay [10], in assay [11] and in assay [12] was inactive. The outcome in assay [13], in assay [19], in assay [14], in [15], in [16] and in [20] was inactive.

`NC(N)=O`: the result in assay [18] was inactive.
